Measurements from PubChem BioAssay (Tox21).
Results filed as inconclusive are left out. Values without a mark were called inactive. Calls of active or inactive are those of the source. The call rests on the fitted dose curve; in most records, active means well fitted cell-killing curve with a large enough effect in the repeat runs; inconclusive means weak or mixed curves, or effect the other way; inactive means flat fitted curve, though single readings scatter.
On the % scale 0 is the no-effect control and ±100 the full control effect.

Assay: cAMP Responsive Elements (CRE) small molecule agonists, cell-based qHTS assay: qHTS cell viability counter screen (AID 2060914); further: nearly all actives have a fitted effect of over 50% in size
Conditions: CRE-bla HEK293T viability, CellTiter-Glo luminescence, 5 h; series mostly up to 92.4 µM; activity change, negative = cytotoxicity: at the top concentration
Method in brief: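 HEK 293T CRE-bla; DMEM + 10% dialyzed FBS, 25 mM HEPES; 18 h pre-incubation; compound 3 h, 37 °C/5% CO2; CellTiter-Glo added after reporter read; luminescence after 30 min RT.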
In the case of `Oc1ccc(Cl)c2cccnc12`, the “activity change, negative = cytotoxicity” value is reported as 5.99% [at 42.5 µM].
For `CC1(C)O[C@@H]2C[C@H]3[C@@H]4CCC5=CC(=O)CC[C@]5(C)[C@@]4(F)[C@@H](O)C[C@]3(C)[C@]2(C(=O)CCl)O1`, the “activity change, negative = cytotoxicity” value was 6.6% [at 42.5 µM].
In the case of `CC(C)C(=O)OCC(C)(C)C(O)C(C)C` (stereo not given), the “activity change, negative = cytotoxicity” value is reported as -1.29%.
In the case of `CCCCC/C=C\C/C=C\CCCCCCCC(=O)OC`, the Potency is reported as “inactive”.
For `CCCCC(CC)COC(=O)CCCCC(=O)OCC(CC)CCCC` (stereo not given), the Potency was “inactive”.
With `O=C(O)Cn1cnnn1` the “activity change, negative = cytotoxicity” value was 2.16% [at 42.5 µM].
With `O=c1[nH]cnc2[nH]ncc12` the Potency was “inactive”.
For `O=C1c2ccccc2S(=O)(=O)N1CCCCN1CCN(c2ncccn2)CC1`, the “activity change, negative = cytotoxicity” value was 2.34% [at 42.5 µM].
With `O=c1[nH]c(=O)n([C@H]2C[C@H](O)[C@@H](CO)O2)cc1I` the “activity change, negative = cytotoxicity” value was -5.16% [at 42.5 µM].
For `CCN1CCN(C(=O)N[C@@H](C(=O)N[C@@H]2C(=O)N3[C@@H]2SC(C)(C)[C@H]3C(=O)O)c2ccccc2)C(=O)C1=O`, the “activity change, negative = cytotoxicity” value was 2.27% [at 42.5 µM].
For `CCC(C)=O`, the “activity change, negative = cytotoxicity” value was 2.8%.
With `Cc1ncc([N+](=O)[O-])n1CC(O)CCl` (stereo not given) the “activity change, negative = cytotoxicity” value was -10.6% [at 42.5 µM].
In the case of `CNCC[C@H](Oc1cccc2ccccc12)c1cccs1`, the “activity change, negative = cytotoxicity” value is reported as 1.01% [at 42.5 µM].
In the case of `Cc1ccc(OC(=O)c2ccccc2O)cc1`, the “activity change, negative = cytotoxicity” value is reported as -19.2%.
In the case of `CC(=O)O[C@@H]1CC2C3CCc4cc(OC(=O)c5ccccc5)ccc4C3CCC2(C)[C@H]1OC(C)=O` (stereo not given in full), the “activity change, negative = cytotoxicity” value is reported as 3.45% [at 42.5 µM].
For `CCOC(=O)C(C)Oc1ccc(Oc2cnc3cc(Cl)ccc3n2)cc1` (stereo not given), the Potency was “inactive”.
In the case of `OC[C@H]1O[C@@H]2O[C@H]3[C@H](O)[C@@H](O)[C@@H](O[C@H]4[C@H](O)[C@@H](O)[C@@H](O[C@H]5[C@H](O)[C@@H](O)[C@@H](O[C@H]6[C@H](O)[C@@H](O)[C@@H](O[C@H]7[C@H](O)[C@@H](O)[C@@H](O[C@H]8[C@H](O)[C@@H](O)[C@@H](O[C@H]1[C@H](O)[C@H]2O)O[C@@H]8CO)O[C@@H]7CO)O[C@@H]6CO)O[C@@H]5CO)O[C@@H]4CO)O[C@@H]3CO`, the Potency is reported as “inactive”.
In the case of `O=S(=O)(O)c1cc(S(=O)(=O)O)c2ccc3c(S(=O)(=O)O)cc(S(=O)(=O)O)c4ccc1c2c43`, the activity change, negative = cytotoxicity is reported as -11.7% [at 18.9 µM].
For `CC1COc2c(N3CCN(C)CC3)c(F)cc3c(=O)c(C(=O)O)cn1c23` (stereo not given), the “activity change, negative = cytotoxicity” value was 4.48% [at 42.5 µM].
In the case of `Cc1cc(C)c(/C=C2\C(=O)Nc3ccccc32)[nH]1`, the “activity change, negative = cytotoxicity” value is reported as -10.2% [at 42.5 µM].
With `CC(C)NCC(O)c1ccc2ccccc2c1` (stereo not given) the “activity change, negative = cytotoxicity” value was -2.11% [at 42.5 µM].
For `C[n+]1ccn(CCO)c1`, the Potency was “inactive”.
For `CCc1cnc(C(=O)O)c(C(=O)O)c1`, the “activity change, negative = cytotoxicity” value was 13.1%.
With `CCCCCCCC/C=C\CCCCCCCC(=O)OCCO` the “activity change, negative = cytotoxicity” value was -1.94%.
In the case of `C#CC(O)C(CC)CCCC` (stereo not given), the “activity change, negative = cytotoxicity” value is reported as -6.02%.
Work on `NC[C@H]1O[C@H](O[C@H]2[C@H](O[C@@H]3O[C@H](CO)[C@@H](O)[C@H]3O)C(O)[C@H](N)C[C@@H]2N)[C@H](N)[C@@H](O)[C@@H]1O` (stereo not given in full) yielded an activity change, negative = cytotoxicity of 13.8% [at 8.39 µM].
In the case of `O=C(O)C1(C(=O)Nc2ccc(Cl)cc2Cl)CC1`, the “activity change, negative = cytotoxicity” value is reported as 1.87%.
In the case of `COc1ccc2cccc(CCNC(C)=O)c2c1`, the “activity change, negative = cytotoxicity” value is reported as 7.72% [at 42.5 µM].
In the case of `O=C(CCCCCCC(=O)Nc1ccccc1)NO`, the “activity change, negative = cytotoxicity” value is reported as 0.103% [at 42.5 µM].
In the case of `CCCN1CCCC[C@H]1C(=O)Nc1c(C)cccc1C`, the “activity change, negative = cytotoxicity” value is reported as -2.61% [at 42.5 µM].
For `Cc1cccc(C)c1NC(=O)CN1CCCCCC1`, the “activity change, negative = cytotoxicity” value was -11.1% [at 42.5 µM].
For `O=C(/C=C/c1ccc(O)c(O)c1)O[C@@H]1C[C@](O)(C(=O)O)C[C@@H](O)[C@H]1O`, the “activity change, negative = cytotoxicity” value was -6.46%.
With `O=C(OCCOCCOC(=O)c1ccccc1)c1ccccc1` the Potency was “inactive”.
With `Cn1cc(S(C)=O)c(=O)c2ccc(F)cc21` (stereo not given) the “activity change, negative = cytotoxicity” value was -4.14% [at 42.5 µM].
For `CCCCCCCCCCCCS`, the Potency was “inactive”.
With `CC(N)CN` (stereo not given) the “activity change, negative = cytotoxicity” value was 7.84%.
In the case of `c1ccc(CN(CC2=NCCN2)c2ccccc2)cc1`, the “activity change, negative = cytotoxicity” value is reported as 5.84% [at 42.5 µM].
For `CCCCCCCC(OC)OC`, the “activity change, negative = cytotoxicity” value was 8.71% [at 42.5 µM].
With `COc1ccccc1Oc1c(NS(=O)(=O)c2ccc(C(C)(C)C)cc2)nc(-c2ncccn2)nc1OCCO` the “activity change, negative = cytotoxicity” value was 19.9% [at 42.5 µM].
With `CC(=O)OCCC(C)CC(C)(C)C` (stereo not given) the “activity change, negative = cytotoxicity” value was 3.13%.
